This is part of a sample that, as a whole, favours compounds with a hit. Of some 79,000 tested, about 15% had one in any assay. The source made the active and inactive calls. No stated cut-off is given here; in the data, active means growth inhibition above about 70%; inactive means the rest.
Assays:
[1] = NCI Yeast Anticancer Drug Screen. Data for the rad18 strain (AID 177); details: S. cerevisiae rad18 mutant growth inhibition, active compounds read high
Method in brief: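 Compounds are applied to a repair-deficient yeast strain, and growth is compared with that of vehicle-treated cultures to give percent inhibition.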

[2] = NCI Yeast Anticancer Drug Screen. Data for the wt1 strain (AID 149);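 further: 0% = growth of vehicle-treated wt1 cultures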; details: S. cerevisiae wt1 strain (SPY 50644) growth inhibition, active compounds read high
Method in brief: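 Using yeast strain wt1, compound-induced growth inhibition was determined against vehicle-treated cultures.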

[3] = NCI Yeast Anticancer Drug Screen. Data for the rad50EPP+ strain (AID 151);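 further: 0% = growth of vehicle-treated control cultures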; details: S. cerevisiae rad50 mutant strain, active compounds read high
Method in brief: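 rad50EPP+ yeast treated with test compounds. Readout: growth vs vehicle control.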

[4] = NCI Yeast Anticancer Drug Screen. Data for the rad50 strain (AID 155);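 further: 0% = growth of vehicle-only cultures of the same strain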; details: S. cerevisiae rad50 strain growth inhibition, active compounds read high
Method in brief: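 Relative growth inhibition (compound vs vehicle) was measured in yeast with a defined repair-gene alteration.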

[5] = NCI Yeast Anticancer Drug Screen. Data for the mec2-1 strain (AID 157); details: S. cerevisiae mec2-1 strain, active compounds read high
Method in brief: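 Growth inhibition is read against vehicle-treated controls after compound exposure of the mec2-1 yeast strain, which is defective in DNA damage repair or cell cycle control.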

[6] = NCI Yeast Anticancer Drug Screen. Data for the rad14 strain (AID 159);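 further: 0% = growth of vehicle-treated control cultures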; details: S. cerevisiae rad14 strain growth inhibition, active compounds read high
Method in brief: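 Screen for anticancer potential: a yeast strain altered in DNA damage repair is grown with compound, and reduced growth is quantified against vehicle controls.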

[7] = NCI Yeast Anticancer Drug Screen. Data for the sgs1 mgt1 strain (AID 161);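 further: 0% = growth of cultures given vehicle only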; details: S. cerevisiae sgs1 mgt1 strain, active compounds read high
Method in brief: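 Percent growth inhibition was derived by comparing compound-exposed mutant yeast with vehicle-exposed cultures. The strain carries alterations in DNA damage repair.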

[8] = NCI Yeast Anticancer Drug Screen. Data for the CLN2oe strain (AID 163);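 further: 0% = growth of vehicle-only control cultures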; details: S. cerevisiae CLN2oe strain, active compounds read high
Method in brief: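 Compound-treated yeast; growth vs vehicle ctrl = % inhibition. Genetically altered strain (cell-cycle control).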

[9] = NCI Yeast Anticancer Drug Screen. Data for the cln2 rad14 strain (AID 165);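 further: 0% = growth equal to vehicle treated cultures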; details: S. cerevisiae cln2 rad14 strain, active compounds read high
Method in brief: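 Growth inhibition, relative to vehicle-treated controls, is the read-out. The test organism is a yeast strain with defined genetic alterations, cln2 rad14.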

[10] = NCI Yeast Anticancer Drug Screen. Data for the bub3 strain (AID 167); details: S. cerevisiae bub3 mutant strain, active compounds read high
Method in brief: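 Screening used yeast with an engineered genetic alteration affecting cell cycle control. Compound-exposed cultures were compared with vehicle cultures, and reduced growth was taken as inhibition.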

[11] = NCI Yeast Anticancer Drug Screen. Data for the wt2 strain (AID 169);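 further: 0% = growth of vehicle-treated yeast cultures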; details: S. cerevisiae wt2 strain growth inhibition, active compounds read high
Method in brief: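 Compound exposure of yeast; growth compared with vehicle controls; inhibition reported.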

[12] = NCI Yeast Anticancer Drug Screen. Data for the mlh1 strain (AID 171);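 further: 0% = growth of vehicle-treated control cultures of the same strain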; details: S. cerevisiae mlh1 strain growth inhibition, active compounds read high
Method in brief: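 Compounds are applied to a genetically altered yeast strain, and its growth is compared with that of vehicle-treated cultures to give percent inhibition.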

[13] = NCI Yeast Anticancer Drug Screen. Data for the sgs1 strain (AID 173);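 further: 0% = growth of vehicle-only control cultures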; details: S. cerevisiae sgs1 mutant, active compounds read high
Method in brief: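 Compounds applied to genetically altered yeast; growth compared with vehicle-treated cultures to give % inhibition.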

[14] = NCI Yeast Anticancer Drug Screen. Data for the mlh1 rad18 strain (AID 175); details: S. cerevisiae mlh1 rad18 strain growth inhibition, active compounds read high
Method in brief: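 Cells of a genetically altered yeast strain, deficient in DNA damage repair, were treated with compound. Their growth was then compared with that of vehicle-treated cultures to give inhibition.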

[15] = at 5.0 µM (retest, dose inferred, filed as 0.5)
[16] = at 50.0 µM (retest, dose inferred, filed as 5.0)

Measured: growth inhibition

Cc1ccc(S(=O)(=O)N/N=C/c2c(O)ccc3ccccc23)cc1
inactive: [1]; at 1.2 µM 8% | [1]; at 3.7 µM 17%
active: [1]; at 11.0 µM 87% | [1]; at 33.0 µM 87% | [1]; at 100.0 µM 83%

O=C(c1c(F)c(F)c(F)c(F)c1F)c1c(F)c(F)c(F)c(F)c1F
inactive: [2]; at 1.2 µM 3% | [2]; at 3.7 µM 49% | [3]; at 1.2 µM 30% | [3]; at 3.7 µM 60% | [4]; at 1.2 µM 27% | [4]; at 3.7 µM 59% | [5]; at 1.2 µM 36% | [5]; [15] 61% | [6]; at 1.2 µM 10% | [6]; at 3.7 µM 55% | [7]; [15] 15% | [8]; at 1.2 µM 4% | [9]; [15] 38% | [10]; at 1.2 µM 54% | [10]; [15] 3% | [11]; at 1.2 µM 16% | [11]; at 3.7 µM 52% | [12]; at 1.2 µM 16% | [12]; at 3.7 µM 56% | [13]; at 1.2 µM 39% | [14]; [15] 45% | [14]; at 50.0 µM 67.3% | [1]; at 1.2 µM 28% | [1]; at 3.7 µM 56%
active: [2]; at 11.0 µM 95% | [2]; at 33.0 µM 99% | [2]; at 100.0 µM 99% | [3]; at 11.0 µM 94% | [3]; at 33.0 µM 96% | [3]; at 100.0 µM 92% | [4]; [15] 79% | [4]; at 11.0 µM 95% | [4]; at 33.0 µM 96% | [4]; [16] 97% | [4]; at 50.0 µM 84.6% | [4]; at 100.0 µM 95% | [5]; at 3.7 µM 77% | [5]; at 11.0 µM 99% | [5]; at 33.0 µM 100% | [5]; [16] 99% | [5]; at 50.0 µM 87.5% | [5]; at 100.0 µM 99% | [6]; at 11.0 µM 98% | [6]; at 33.0 µM 99% | [6]; at 100.0 µM 99% | [7]; [16] 74% | [7]; at 50.0 µM 76.7% | [8]; at 3.7 µM 72% | [8]; at 11.0 µM 98% | [8]; at 33.0 µM 99% | [8]; at 100.0 µM 97% | [9]; [16] 70% | [9]; at 50.0 µM 85.7% | [10]; at 3.7 µM 80% | [10]; at 11.0 µM 96% | [10]; at 33.0 µM 99% | [10]; [16] 80% | [10]; at 50.0 µM 88.7% | [10]; at 100.0 µM 97% | [11]; at 11.0 µM 98% | [11]; at 33.0 µM 99% | [11]; at 100.0 µM 98% | [12]; at 11.0 µM 97% | [12]; at 33.0 µM 98% | [12]; at 100.0 µM 97% | [13]; at 3.7 µM 72% | [13]; at 11.0 µM 96% | [13]; at 33.0 µM 97% | [13]; at 100.0 µM 95% | [14]; [16] 88% | [1]; at 11.0 µM 92% | [1]; at 33.0 µM 96% | [1]; at 100.0 µM 93%

Oc1ccc(Cc2nccc3cc(O)c(O)cc23)cc1O
inactive: [2]; at 1.2 µM -9% | [2]; at 3.7 µM 2% | [2]; at 11.0 µM 3% | [2]; at 33.0 µM 19% | [2]; at 100.0 µM 66% | [3]; at 1.2 µM 16% | [3]; at 3.7 µM 31% | [3]; at 11.0 µM 22% | [3]; at 33.0 µM 24% | [3]; at 100.0 µM 33% | [4]; at 1.2 µM 3% | [4]; at 3.7 µM -6% | [4]; [15] 47% | [4]; at 11.0 µM 7% | [4]; at 33.0 µM 11% | [4]; [16] 66% | [4]; at 50.0 µM 48.9% | [4]; at 100.0 µM 28% | [7]; [15] -1% | [7]; [16] 35% | [7]; at 50.0 µM 16.4% | [8]; at 1.2 µM 14% | [8]; at 3.7 µM 11% | [8]; at 11.0 µM 24% | [8]; at 33.0 µM 27% | [8]; at 100.0 µM 55% | [9]; [15] 43% | [9]; [16] 63% | [9]; at 50.0 µM -42.5% | [10]; at 1.2 µM 34% | [10]; at 3.7 µM 46% | [10]; [15] 20% | [10]; at 11.0 µM 57% | [10]; at 33.0 µM 68% | [10]; [16] 59% | [10]; at 50.0 µM 28.6% | [11]; at 1.2 µM -9% | [11]; at 3.7 µM 16% | [11]; at 11.0 µM 31% | [11]; at 33.0 µM 41% | [12]; at 1.2 µM -2% | [12]; at 3.7 µM 11% | [12]; at 11.0 µM 18% | [12]; at 33.0 µM 32% | [12]; at 100.0 µM 65% | [13]; at 1.2 µM 40% | [13]; at 3.7 µM 37% | [13]; at 11.0 µM 42% | [13]; at 33.0 µM 52% | [14]; [15] 33% | [14]; [16] 66% | [14]; at 50.0 µM 53.1% | [1]; at 1.2 µM -10% | [1]; at 3.7 µM 4% | [1]; at 11.0 µM 14% | [1]; at 33.0 µM 5% | [1]; at 100.0 µM 14%
active: [10]; at 100.0 µM 79% | [11]; at 100.0 µM 70% | [13]; at 100.0 µM 73%
